Inconclusive results are not listed. Active and inactive are the calls of the source. Unless noted, calls come from the whole dose curve; as a rule, active = well fitted curve in the direction sought with a large enough effect; inconclusive = small, poorly fitted or top-dose-only effect, or another doubt; inactive = no such curve, though single readings can be large; an effect the other way counts as inactive or inconclusive.
Experiments:
[1] = molecular target: Cellular tumor antigen p53 (Homo sapiens) (UniProt P04637); assay: Primary qHTS for small molecule compounds that upregulate eGFP-tagged delta133p53alpha (in N-terminal) cells. (AID 2060322); settings: NCI-H358 eGFP-delta133p53alpha fluorescence, 24 h; activation: hits give high values; note: nearly all actives have a fitted effect of over 75% in size; note: potency is the fitted concentration of half-maximal effect;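 for activation: series mostly up to about 56 µM; 0% = DMSO vehicle and 100% = reference activator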
Sequence of Cellular tumor antigen p53 (Homo sapiens) (P04637 whole entry, looked up): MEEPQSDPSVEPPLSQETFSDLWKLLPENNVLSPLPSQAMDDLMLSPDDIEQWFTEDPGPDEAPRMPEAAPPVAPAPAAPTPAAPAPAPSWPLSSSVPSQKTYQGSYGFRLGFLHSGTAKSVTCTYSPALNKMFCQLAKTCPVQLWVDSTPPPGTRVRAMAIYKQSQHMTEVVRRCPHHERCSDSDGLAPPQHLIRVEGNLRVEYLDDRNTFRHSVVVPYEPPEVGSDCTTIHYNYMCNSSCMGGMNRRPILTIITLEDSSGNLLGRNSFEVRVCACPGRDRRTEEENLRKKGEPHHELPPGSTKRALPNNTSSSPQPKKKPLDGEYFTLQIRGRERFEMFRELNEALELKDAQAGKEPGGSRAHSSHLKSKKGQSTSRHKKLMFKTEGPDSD
Summary of the method: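 NCI-H358 cells pre-induced 24 h with 10 ng/ml doxycycline to express N-terminal eGFP-delta133p53alpha, then dosed 24 h at 37C without doxycycline; fixed, Hoechst-stained, GFP intensity by laser scanning cytometry, normalized to DMSO (0%) and 57.5 uM 5-azacytidine (100%).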

[2] = molecular target: Aldehyde dehydrogenase, mitochondrial (Homo sapiens) (UniProt P05091); assay: qHTS for Inhibitors of the Aldehyde Dehydrogenase Family (ALDH2) Confirmatory screens (AID 2061303; active = well fitted inhibition curve with a large enough effect; title and protocol of this record describe different tests; note: % is set by controls: 0 for no effect and ±100 for the full control effect; nearly all actives have a fitted effect of over 45% in size)
[3] = molecular target: Aldehyde dehydrogenase, mitochondrial (Homo sapiens) (UniProt P05091); assay: qHTS for Inhibitors of the Aldehyde Dehydrogenase Family (ALDH2) Primary screen (AID 2061308);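 note: plate controls were vehicle for no effect and reference inhibitor for full effect; nearly all actives have a fitted effect of over 55% in size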
[4] = molecular target: Retinaldehyde dehydrogenase 3 (Homo sapiens) (UniProt P47895); assay: qHTS for Inhibitors of the Aldehyde Dehydrogenase Family (ALDH1A3) Confirmatory screens (AID 2061311); note: nearly all actives have a fitted effect of over 60% in size; note: potency is the fitted concentration of half-maximal effect
[5] = molecular target: Retinal dehydrogenase 2 (Homo sapiens) (UniProt O94788); assay: qHTS for Inhibitors of the Aldehyde Dehydrogenase Family (ALDH1A2) Confirmation screens (AID 2061314); note: % is set by controls: 0 for no effect and ±100 for the full control effect; nearly all actives have a fitted effect of over 65% in size
[6] = molecular target: Retinaldehyde dehydrogenase 3 (Homo sapiens) (UniProt P47895); assay: qHTS for Inhibitors of the Aldehyde Dehydrogenase Family (ALDH1A3) Primary screen (AID 2061315);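 note: plate controls were DMSO vehicle for no effect and reference inhibitor for full effect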
[7] = molecular target: Aldehyde dehydrogenase 1A1 (Homo sapiens) (UniProt P00352); assay: qHTS for Inhibitors of the Aldehyde Dehydrogenase Family (ALDH1A1) Confirmatory screens (AID 2061316); note: nearly all actives have a fitted effect of over 65% in size
[8] = BET inhibitor-based combinations targeting novel dependencies in MECOM-rearranged (r) AML: SET-2 cell line (AID 2202231); settings: SET-2 AML cells viability, CellTiter-Glo luminescence, 48 h; viability: hits give low values, concentration not given here; note: nearly all actives have a fitted effect of over 35% in size; note: potency is the fitted concentration of half-maximal effect;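 for viability: plate controls were DMSO treated cells for no effect and wells without cells for full effect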
Summary of the method: (§1)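 Luminescent ATP readout (CellTiter-Glo) after 48 hr drug exposure gives viability. Curves span 11 concentrations and are normalized to DMSO and empty wells. Activity is reported as area under the curve and its Z-transform within each cell line.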

[9] = BET inhibitor-based combinations targeting novel dependencies in MECOM-rearranged (r) AML: OCI-AML3 cell line (AID 2202232); settings: Potency: OCI-AML3 viability; note: nearly all actives have a fitted effect of over 35% in size; note: potency is the fitted concentration of half-maximal effect
Summary of the method: as §1

[10] = BET inhibitor-based combinations targeting novel dependencies in MECOM-rearranged (r) AML: MV-4-11 cell line (AID 2202233); note: nearly all actives have a fitted effect of over 45% in size; note: potency is the fitted concentration of half-maximal effect
Summary of the method: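 Luminescent ATP readout (CellTiter-Glo, 15 min at room temperature) after 48 hr drug exposure gave viability. Dose-response curves, normalized to DMSO and empty-well controls, were summarized as area under the curve and its mean-centred Z-score.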

[11] = BET inhibitor-based combinations targeting novel dependencies in MECOM-rearranged (r) AML: AML-194 cell line (AID 2202237; note: nearly all actives have a fitted effect of over 40% in size; note: potency is the fitted concentration of half-maximal effect)
Summary of the method: as §1

[12] = molecular target: Retinaldehyde dehydrogenase 3 (Homo sapiens) (UniProt P47895); assay: qHTS for Inhibitors of the Aldehyde Dehydrogenase Family (ALDH1A3) Validation screen (AID 2061312); note: nearly all actives have a fitted effect of over 45% in size; note: potency is the fitted concentration of half-maximal effect
[13] = BET inhibitor-based combinations targeting novel dependencies in MECOM-rearranged (r) AML: AML-191 cell line (AID 2202236;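 note: plate controls were vehicle wells for no effect and wells without cells for full effect; nearly all actives have a fitted effect of over 35% in size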)
Summary of the method: as §1

C=CC(=O)Nc1cccc(Nc2nc(Nc3ccc(Oc4ccnc(C(=O)NC)c4)cc3)ncc2F)c1
inactive: Potency [2] | Potency [3] | Potency [4] | Potency [5] | Potency [6] | Potency [7]
active: Potency [1] 4.26 µM | Potency [8] 23.5 µM | Potency [9] 18.6 µM | Potency [10] 6.61 µM | Potency [11] 18.6 µM

CN(C)c1cccc(Oc2cnc(Nc3cccc(O)c3)nc2)c1
inactive: activation [1] 2.86% | Potency [2]
active: Potency [12] 8.91 µM

CC1(C)CCC2(C(=O)OC3OC(CO)C(O)C(O)C3O)CCC3(C)C(=CCC4C5(C)CCC(O)C(C)(C(=O)O)C5CCC43C)C2C1O (configuration not stated)
inactive: activation [1] 3.57% | Potency [2] | Potency [3] | Potency [4] | Potency [5] | Potency [6] | Potency [7]

O=C(OC1C=C(CO)C2C(OC3OC(CO)C(O)C(O)C3O)OC=CC12O)c1ccc(O)cc1 (configuration not stated)
inactive: activation [1] 12.2% | Potency [2] | Potency [3] | Potency [5]

CC(C)=C1CC2C(CCC2(C)O)C(C)(O)CC1=O (configuration not stated)
inactive: activation [1] 1.79% | Potency [2] | Potency [3] | Potency [5] | Potency [6]

COC(=O)c1c(C)cc(OC(=O)c2c(C)cc(OC)cc2OC)cc1O[C@@H]1O[C@H](CO)[C@@H](O)[C@H](O)[C@H]1O
inactive: activation [1] -15.3% | Potency [2] | Potency [3] | Potency [6]

CCOC(=O)C1=C(N)Oc2ccc(Br)cc2C1C(C#N)C(=O)OCC (configuration not stated)
inactive: Potency [2] | Potency [3] | Potency [12] | Potency [6] | viability [8] 112% | Potency [9] | Potency [10] | Potency [13] | Potency [11]
active: Potency [1] 30.1 µM | Potency [4] 11.3 µM

O=C1NC(=O)C(c2cn(-c3ccccc3)nc2-c2ccc(F)cc2)N1 (configuration not stated)
inactive: activation [1] 4.33% | Potency [2] | Potency [3] | Potency [4] | Potency [5] | Potency [6] | Potency [7]
